Laboratory results taken from PubChem BioAssay.
Unmarked numbers belong to inactive results. Results filed as inconclusive are left out. Activity calls are given as the source filed them. Unless noted, how the calls were made is not given here.

Experiments:
[1] = antimalarial activity against Dd2 strain (AID 2302;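 active means growth inhibition above 50% at the single 2 µM test dose, taken to imply half-maximal potency below 2 µM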;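 further: 0% = DMSO untreated growth and 100% = chloroquine plus artemisinin killed control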); settings: P. falciparum Dd2 in RBCs, LDH growth readout, 72 h; at 2 µM; stronger effect = higher value
[2] = HepG2 cytotoxicity, primary screen, cytotoxicity control for P. falciparum antimalarial project, cell-based, ATP luminescence (AID 2303;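 active means inhibition above 50%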;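 further: 0% = DMSO wells and 100% = digitonin-killed cells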); settings: HepG2 viability, 24-48 h, at 10 µM, stronger effect = higher value
[3] = molecular target: L-lactate dehydrogenase (Plasmodium falciparum (isolate CDC / Honduras)) (UniProt Q27743); experiment: PfLDH activity inhibition – cell lysate, 3D7 strain, counter-screen for P. falciparum growth inhibition project (AID 2304);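 further: 0% = vehicle and 100% = reference inhibitor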; settings: P. falciparum 3D7 crude extract, LDH APAD/NBT absorbance; at 2 µM; stronger effect = higher value
[4] = inhibition of 3D7 malaria parasite growth – strain 3D7 (AID 2306);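 further: 0% = DMSO wells and 100% = chloroquine plus artemisinin control wells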; settings: P. falciparum 3D7 erythrocytic growth, LDH absorbance, 72 h; at 2 µM; stronger effect = higher value
[5] = circadian clock period modulators, cell-based, LOPAC library, luminescence reporter (AID 2774); settings: circadian reporter cells, at 7 µM, actives lie on both sides;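 further: values are relative to mean of DMSO wells on each plate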
[6] = system: Hepatitis C virus NS3 helicase; experiment: HCV NS3 helicase inhibitors, primary screen, biochemical, fluorescence polarization, LOPAC1280 library (AID 687035; in the data active means inhibition above about 37%); settings: Purified HCV NS3 helicase, Cy5-dT15 ssDNA binding fluorescence polarization; stronger effect = higher value; concentration not given here
[7] = Cy5 fluorescence quenching or enhancement artefacts, artefact control for HCV NS3 helicase inhibitor project, biochemical, LOPAC1280 (AID 687037); settings: Cy5-DNA-NS3h complex fluorescence interference counterscreen
[8] = molecular target: ATP-dependent translocase ABCB1 (Homo sapiens) (UniProt P08183); experiment: MDR1 (ABCB1) efflux transporter inhibition, cell-based (AID 377; in the data active means fluorescence slope change above about 50%); settings: MDR1-expressing cells, fluorescent substrate accumulation slope; stronger effect = higher value; concentration not given here
ATP-dependent translocase ABCB1 (Homo sapiens), sequence (P08183 whole entry, looked up): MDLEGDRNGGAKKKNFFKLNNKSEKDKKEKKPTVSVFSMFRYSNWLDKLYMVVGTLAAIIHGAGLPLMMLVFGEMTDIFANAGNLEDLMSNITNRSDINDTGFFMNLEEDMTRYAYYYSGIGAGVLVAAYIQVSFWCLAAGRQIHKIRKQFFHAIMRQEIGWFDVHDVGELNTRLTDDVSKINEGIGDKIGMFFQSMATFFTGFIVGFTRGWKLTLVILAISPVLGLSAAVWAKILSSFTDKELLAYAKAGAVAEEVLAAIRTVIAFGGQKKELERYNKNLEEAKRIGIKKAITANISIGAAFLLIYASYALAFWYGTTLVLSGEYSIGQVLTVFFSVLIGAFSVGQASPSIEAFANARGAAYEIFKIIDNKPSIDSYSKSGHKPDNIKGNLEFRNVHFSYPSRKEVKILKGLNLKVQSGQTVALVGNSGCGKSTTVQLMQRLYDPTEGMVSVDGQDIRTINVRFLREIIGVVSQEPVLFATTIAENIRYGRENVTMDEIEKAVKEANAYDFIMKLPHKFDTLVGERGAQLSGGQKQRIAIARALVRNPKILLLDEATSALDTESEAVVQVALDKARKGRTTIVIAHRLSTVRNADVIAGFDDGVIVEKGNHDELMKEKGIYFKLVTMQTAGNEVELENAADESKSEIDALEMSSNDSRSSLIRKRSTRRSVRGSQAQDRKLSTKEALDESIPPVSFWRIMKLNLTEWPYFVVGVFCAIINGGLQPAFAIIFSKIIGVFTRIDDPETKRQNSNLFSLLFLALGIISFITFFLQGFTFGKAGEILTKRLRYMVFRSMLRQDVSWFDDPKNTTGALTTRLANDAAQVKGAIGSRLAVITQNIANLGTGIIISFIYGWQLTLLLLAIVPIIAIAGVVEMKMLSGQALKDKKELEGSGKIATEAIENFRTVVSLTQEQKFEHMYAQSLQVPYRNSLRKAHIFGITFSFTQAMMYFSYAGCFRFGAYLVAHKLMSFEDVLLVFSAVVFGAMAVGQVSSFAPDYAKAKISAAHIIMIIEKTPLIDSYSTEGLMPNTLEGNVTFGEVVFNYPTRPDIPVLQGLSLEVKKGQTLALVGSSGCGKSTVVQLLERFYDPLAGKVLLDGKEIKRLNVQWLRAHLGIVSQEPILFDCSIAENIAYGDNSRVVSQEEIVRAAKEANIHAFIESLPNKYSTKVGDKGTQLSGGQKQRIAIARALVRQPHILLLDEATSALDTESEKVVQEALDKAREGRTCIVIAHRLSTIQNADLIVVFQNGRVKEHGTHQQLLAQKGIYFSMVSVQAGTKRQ

L-lactate dehydrogenase (Plasmodium falciparum (isolate CDC / Honduras)), sequence (Q27743 whole entry, looked up): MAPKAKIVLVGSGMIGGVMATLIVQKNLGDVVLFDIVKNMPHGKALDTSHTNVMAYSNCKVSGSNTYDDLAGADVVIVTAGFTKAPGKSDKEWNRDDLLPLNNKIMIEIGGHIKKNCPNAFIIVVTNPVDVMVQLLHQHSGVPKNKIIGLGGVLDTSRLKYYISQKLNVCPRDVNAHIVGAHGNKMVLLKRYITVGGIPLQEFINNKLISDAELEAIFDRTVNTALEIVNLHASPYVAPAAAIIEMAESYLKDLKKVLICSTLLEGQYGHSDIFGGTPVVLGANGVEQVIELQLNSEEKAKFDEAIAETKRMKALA

## ON=C1CCc2cc(-c3nc(-c4ccc(OCCN5CCCCC5)cc4)[nH]c3-c3ccncc3)ccc21
[1]
  growth inhibition: 54% (active)
[2]
  inhibition: 73% (active)
[3]
  inhibition: 3%
[4]
  growth inhibition: 99% (active)

## CCC[C@@H]([C@@H](CC(C)C)C(=O)N[C@@H](CCCN=C(N)NS(C)(=O)=O)C(=O)Nc1nccs1)N(O)C=O
[1]
  growth inhibition: 41%
[2]
  inhibition: 10%
[3]
  inhibition: 0%
[4]
  growth inhibition: 95% (active)

## Oc1cccc(-c2nc3ccc(C4=N[C@H]5CCCC[C@H]5N4)cc3[nH]2)c1
[1]
  growth inhibition: 97% (active)
[2]
  inhibition: -3%
[3]
  inhibition: 1%
[4]
  growth inhibition: 98% (active)

## CC[C@H](C)[C@H](NC(=O)[C@H](CC1CCCCC1)[C@H](CC)N(O)C=O)C(=O)Nc1ccccn1
[1]
  growth inhibition: 95% (active)
[2]
  inhibition: 14%
[3]
  inhibition: -1%
[4]
  growth inhibition: 96% (active)

## COc1ccc2c(c1)c(CC(=O)O)c(C)n2Cc1ccc(F)cc1
[5]
  period change: -0.005 h

## CCC[C@@H]([C@@H](CC(C)C)C(=O)N[C@@H](CCCCNC(=O)OCc1ccccc1)C(=O)Nc1ncccn1)N(O)C=O
[1]
  growth inhibition: 98% (active)
[2]
  inhibition: 3%
[3]
  inhibition: 4%
[4]
  growth inhibition: 100% (active)

## CN(Cc1cnc2nc(N)nc(N)c2n1)c1ccc(C(=O)N[C@H](CCC(=O)O)C(=O)O)cc1
[1]
  growth inhibition: 44%
[2]
  inhibition: 65% (active)
[3]
  inhibition: -4%
[4]
  growth inhibition: 92% (active)
[5]
  period change: 0.095 h

## CN(C)c1nc(NCc2ccccc2)nc(NN=Cc2cc([N+](=O)[O-])ccc2O)n1
[1]
  growth inhibition: 90% (active)
[2]
  inhibition: 48%
[3]
  inhibition: -5%
[4]
  growth inhibition: 100% (active)

## COc1cc(-c2nc(-c3ccc4c(c3)CCC4=NO)c(-c3ccncc3)[nH]2)ccc1OCCN1CCN(C)CC1
[1]
  growth inhibition: 77% (active)
[2]
  inhibition: 53% (active)
[3]
  inhibition: 3%
[4]
  growth inhibition: 99% (active)

## Oc1cccc(-c2nc(-c3cccc(I)c3)c(-c3ccc(-c4nc(-c5cccc(O)c5)[nH]c4-c4cccc(I)c4)cc3)[nH]2)c1
[1]
  growth inhibition: 66% (active)
[2]
  inhibition: -4%
[3]
  inhibition: -2%
[4]
  growth inhibition: 96% (active)

## CCC[C@@H]([C@@H](CC1CCCCC1)C(=O)N[C@H](C(=O)Nc1nccc(N)n1)C(C)(C)C)N(O)C=O
[1]
  growth inhibition: 82% (active)
[2]
  inhibition: 25%
[3]
  inhibition: 5%
[4]
  growth inhibition: 96% (active)

## COc1ccccc1N1CCN(CCCCNS(=O)(=O)c2cccc3c(N(C)C)cccc23)CC1
[5]
  period change: 0.125 h

## Cc1cc(C)c2c(c1)C(=NO)CCN2
[1]
  growth inhibition: 2%
[2]
  inhibition: 2%
[3]
  inhibition: 7%
[4]
  growth inhibition: 94% (active)

## Oc1ccc2ccccc2c1C=NNc1nc(Nc2ccccc2)nc(N2CCOCC2)n1
[1]
  growth inhibition: 49%
[2]
  inhibition: 66% (active)
[3]
  inhibition: -5%
[4]
  growth inhibition: 100% (active)

## Nc1ccc(-c2nc3cc(C4=N[C@H]5CCCC[C@H]5N4)ccc3o2)cc1[N+](=O)[O-]
[1]
  growth inhibition: 33%
[2]
  inhibition: 16%
[3]
  inhibition: 1%
[4]
  growth inhibition: 95% (active)

## COc1cc(-c2nc(-c3ccc4c(c3)CCC4=NO)c(-c3ccncc3)[nH]2)ccc1OCCN1CCCCC1
[1]
  growth inhibition: 80% (active)
[2]
  inhibition: 75% (active)
[3]
  inhibition: 1%
[4]
  growth inhibition: 101% (active)

## CC(=NNC(N)=O)C1=C(O)C(c2ccccc2)N(C2CCCCC2)C1=O (stereo unspecified)
[1]
  growth inhibition: 96% (active)
[2]
  inhibition: 59% (active)
[3]
  inhibition: 0%
[4]
  growth inhibition: 93% (active)

## CN(C)CCCOc1ccc(-c2nc(-c3ccc4c(c3)CCC4=NO)c(-c3ccncc3)[nH]2)cc1
[1]
  growth inhibition: 63% (active)
[2]
  inhibition: 68% (active)
[3]
  inhibition: -3%
[4]
  growth inhibition: 96% (active)

## CN(C)c1cc(NN=Cc2cc(Cl)ccc2O)nc(N(C)C)n1
[1]
  growth inhibition: 98% (active)
[2]
  inhibition: 3%
[3]
  inhibition: 0%
[4]
  growth inhibition: 98% (active)

## CN(C)c1nc(NN=Cc2cc(Cl)ccc2O)nc(Nc2ccc(F)cc2)n1
[1]
  growth inhibition: 46%
[2]
  inhibition: 32%
[3]
  inhibition: -3%
[4]
  growth inhibition: 94% (active)

## COc1ccc(Nc2nc(NN=Cc3cc(Br)ccc3O)nc(Nc3ccc([N+](=O)[O-])cc3)n2)cc1
[1]
  growth inhibition: 37%
[2]
  inhibition: 27%
[3]
  inhibition: 7%
[4]
  growth inhibition: 97% (active)

## O=[N+]([O-])c1ccc(-c2nc3ccc(C4=N[C@H]5CCCC[C@H]5N4)cc3[nH]2)cc1
[1]
  growth inhibition: 30%
[2]
  inhibition: -1%
[3]
  inhibition: 3%
[4]
  growth inhibition: 100% (active)

## CCCO[C@H](C(=O)OC)[C@@H](CC1Cc2ccccc2C1)C(=O)NCCC1=CCCCC1
[1]
  growth inhibition: 57% (active)
[2]
  inhibition: 6%
[3]
  inhibition: 1%
[4]
  growth inhibition: 93% (active)

## CCN1CCN(c2cc(C)c3cc(NC(=O)c4ccc(C(C)(C)C)cc4)ccc3n2)CC1
[2]
  inhibition: 34%
[3]
  inhibition: -3%
[4]
  growth inhibition: 85% (active)

## O=S(=O)(O)C1CCNCC1
[5]
  period change: 0.07 h

## CC1CCC(C[C@@H](C(=O)N[C@@H](CCC(=O)N2CCCCC2)C(=O)Nc2nccs2)[C@H](C(C)C)N(O)C=O)CC1 (stereo partly specified)
[1]
  growth inhibition: 70% (active)
[2]
  inhibition: 38%
[3]
  inhibition: 7%
[4]
  growth inhibition: 87% (active)

## COc1cc(C=NNc2ccnc3cc(Cl)ccc23)ccc1O
[1]
  growth inhibition: 100% (active)
[2]
  inhibition: 15%
[3]
  inhibition: -7%
[4]
  growth inhibition: 101% (active)

## C/C=C1\C(=O)CC2C3CCC4=CC(=O)CC[C@]4(C)C3CC[C@]12C (stereo partly specified)
[5]
  period change: 0.03 h

## COc1cc2nc(N3CCN(C(=O)OCc4ccccc4)C(C(=O)NC(C)(C)C)C3)nc(N)c2cc1OC (stereo unspecified)
[5]
  period change: 0.085 h
[6]
  inhibition: -3%
[7]
  fluorescence ratio (interference): 1

## CCCNC[C@H](O)COc1ccccc1C(=O)CCc1ccccc1
[5]
  period change: 0.08 h

## O=C(O)/C=C/C(O)c1ccc(Cl)cc1 (stereo unspecified)
[5]
  period change: 0.15 h
[6]
  inhibition: 1%
[7]
  fluorescence ratio (interference): 1

## CCCn1c(=O)c2[nH]c(-c3ccc(OCC(=O)NCCN)cc3)nc2n(CCC)c1=O
[5]
  period change: -0.09 h
[6]
  inhibition: -2%
[7]
  fluorescence ratio (interference): 1

## NCCCCNS(=O)(=O)c1cccc2c(Cl)cccc12
[5]
  period change: 0.09 h

## CC(C)[C@@H](CO)Nc1nc(Nc2cccc(Cl)c2)c2ncn(C(C)C)c2n1
[5]
  period change: -0.115 h

## COc1cc2c(cc1OC)[C@@H](c1ccccc1)CN(C)CC2
[5]
  period change: 0 h

## CN1CCc2cc(O)c(O)cc2C(c2ccccc2)C1 (stereo unspecified)
[5]
  period change: 0.07 h
[6]
  inhibition: -5%
[7]
  fluorescence ratio (interference): 1

## Nc1ncnc2c1ncn2[C@@H]1O[C@H](C(=O)NC2CC2)[C@H](O)C1O (stereo partly specified)
[5]
  period change: -0.165 h

## CC(=O)NCCc1ccc(O)c(O)c1
[5]
  period change: -0.045 h

## C[N+](C)(CCCCCC[N+](C)(C)CCCN1C(=O)c2cccc3cccc(c23)C1=O)CCCN1C(=O)c2cccc3cccc(c23)C1=O
[5]
  period change: -0.055 h

## Cn1cnc2c(NC3CCCC3)ncnc21
[5]
  period change: 0.425 h

## CCCC(=O)NCCc1c2n(c3ccc(OC)cc13)Cc1ccccc1-2
[5]
  period change: 0.125 h

## C[C@H](CCC(=O)O)[C@H]1CC[C@H]2[C@@H]3C(O)C[C@@H]4CC(O)CC[C@]4(C)[C@H]3CC[C@]12C (stereo partly specified)
[8]
  fluorescence slope change: 167% (active)

## O=C(O)[C@@H]1C[C@H](C(=O)O)N1
[5]
  period change: -0.02 h
[6]
  inhibition: -1%
[7]
  fluorescence ratio (interference): 1.1

## Nc1ccc(S(=O)(=O)Nc2ccc3nccnc3c2)cc1
[8]
  fluorescence slope change: 6.1%

## C[C@@H](NC(=O)/C(C#N)=C/c1ccc(O)c(O)c1)c1ccccc1
[5]
  period change: 0.095 h

## Ic1ccc(N2CCN(Cc3c[nH]c4ncccc34)CC2)cc1
[5]
  period change: 0.1 h
[6]
  inhibition: 6%
[7]
  fluorescence ratio (interference): 0.9

## CC(C)C[C@H](N)CSSC[C@@H](N)CC(C)C
[5]
  period change: -0.095 h

## COc1ccc(C(=O)O[C@H]2CC[C@@]3(C)C4CCC5[C@]6(O)[C@@H](O)[C@H](O)[C@H]7[C@@H](CN8C[C@@H](C)CC[C@H]8[C@@]7(C)O)[C@@H]6C[C@@]53O[C@]42O)cc1OC (stereo partly specified)
[8]
  fluorescence slope change: 2.5%

## NCCNC(=O)c1ncsc1-c1cccc(F)c1
[5]
  period change: 0.08 h
[6]
  inhibition: -3%
[7]
  fluorescence ratio (interference): 1

## COc1cc(Br)c(CC2c3cc(OC)c(OC)cc3CCN2C)cc1OC (stereo unspecified)
[8]
  fluorescence slope change: 9.4%
